# According to ChEMBL document CHEMBL1156829:
# In all, about 5,400 compounds were measured (“IFI”: median about 2, highest 2% from about 22 on). Many of the other results were omitted from the sample, so the highest values are more common in it than they were.
# Assay: NOVARTIS: Inhibition Frequency Index (IFI) - the number of HTS assays where a compound showed > 50% inhibition/induction, expressed as a percentage of the number of assays in which the compound was tested.
# Format: functional
row,Compound,IFI [%]
1,CCC1CN2CCc3cc(OC)c(OC)cc3C2CC1CC1NCCc2cc(OC)c(OC)cc21 (stereo not given),33.3
2,Clc1cccc(CNC2CCN(CCc3ccccc3)CC2)c1,0.781
3,COc1ccc(C=NNc2ccnc3cc(Cl)ccc23)cc1,4.8
4,c1ccc(CCNC2CCN(Cc3ccccc3)CC2)cc1,0
5,CCN1C(=O)N(CC(N)=O)C(=O)C12CCN(Cc1ccc(N(C)c3ccccc3)cc1)CC2,3.85
6,CN1C[C@@H](CSc2ccccn2)C=C2c3cccc4[nH]cc(c34)C[C@H]21,4.88
7,C=C[C@H]1CN2CC[C@H]1C[C@@H]2[C@@H](OC(=O)C(C)C)c1ccnc2ccccc12,1.67
8,CC(=O)N(C1=C(N(C)C)C(=O)c2ccccc2C1=O)c1cccc(F)c1,15.4
9,CC[C@@]1(O)C[C@H](O[C@@H]2CC(N(C)C)[C@@H](O[C@@H]3C[C@@H](O)[C@@H](O[C@@H]4CCC(=O)[C@@H](C)O4)C(C)O3)[C@@H](C)O2)c2c(cc3c(c2O)C(=O)c2c(O)ccc(O)c2C3=O)[C@H]1C(=O)OC (stereo not given in full),21.4
10,CC[C@H]1CN2CC[C@@H]1C[C@@H]2[C@@H](O)c1ccnc2ccc(OC)cc12,2.16
11,CC[C@H]1CN2CCc3cc(OC)c(OC)cc3[C@@H]2C[C@@H]1C[C@H]1NCCc2cc(O)c(OC)cc21,32.3
12,COc1cc2c3c(c4cc(OC)c(OC)cc4c2cc1OC)CN1CCC[C@@H]1C3,5.26
13,COc1ccccc1-n1c(/C=C/c2cc(Br)ccc2O)nc2ccccc2c1=O,8.06
14,COC(=O)[C@]1(C)CC[C@]2(C)CC[C@]3(C)C4=CC=C5C(=CC(=O)C(O)=C5C)[C@]4(C)CC[C@@]3(C)[C@@H]2C1,21.4
15,Cn1ncnc2c(=O)n(C)c(=O)nc1-2,26.7
16,CCC1CC2CCC(O2)C(C)C(=O)OC(C)CC2CCC(O2)C(C)C(=O)OC(CC)CC2CCC(O2)C(C)C(=O)OC(C)CC2CCC(O2)C(C)C(=O)O1 (stereo not given),24.1
17,C[C@@H]1C[C@@H]([C@H](O)CC2CC(=O)NC(=O)C2)C(=O)[C@@H](C)C1,19.7
18,O=C1c2ccccc2-c2nc3nnnn3nc21,42.9
19,CCCC[C@@H](C)C(O)[C@H]1C(=O)N[C@@H](CC)C(=O)N(C)CC(=O)N(C)[C@@H](CC(C)C)C(=O)N[C@@H](C(C)C)C(=O)N(C)[C@@H](CC(C)C)C(=O)N[C@@H](C)C(=O)N[C@@H](C)C(=O)N(C)[C@@H](CC(C)C)C(=O)N(C)[C@@H](CC(C)C)C(=O)N(C)[C@@H](C(C)C)C(=O)N1C (stereo not given in full),3.45
20,O=C(NNc1cccc(F)n1)C(F)(F)F,1.25
21,CCOc1ccc2nccc([C@@H](O)[C@@H]3C[C@@H]4CCN3C[C@@H]4CC)c2c1,3.82
22,CCOC(=O)c1ccc2nc(C)cc(Nc3ccc(N4CCCCC4)cc3)c2c1,1.12

row,Compound,IFI [%]
1,CC=C[C@H]1O[C@@](O)([C@H](C)C(O)C(C)[C@@H]2OC(=O)C(OC)=CC(C)=C[C@H](C)[C@H](O)[C@H](CC)[C@H](O)C(C)CC(C)=CC=C[C@H]2OC)C[C@@H](O[C@@H]2C[C@H](O)[C@@H](OC(N)=O)[C@H](C)O2)[C@@H]1C (stereo not given in full),15
2,Cc1nc(Oc2ccc3ccc(=O)oc3c2)c2c3c(sc2n1)CCCCC3,0
3,COc1ccc(Cn2cccc(C(=O)Nc3ccc(OC)cc3)c2=O)cc1,5.26
4,COc1ccc2c(c1)CC1c3c(cc4c(c3-2)OCO4)CCN1C (stereo not given),25
5,OC1(c2ccc(Br)cc2)CCN(C2CCN(CCc3ccccc3)CC2)CC1,4.1
6,C=CC12CCN(CC1)C(C(O)c1ccnc3ccc(OC)cc13)C2 (stereo not given),0
7,CNC1CC2OC(C)(C1OC)n1c3ccccc3c3c4c(c5c6ccccc6n2c5c31)C(=O)NC4O (stereo not given),28.6
8,C=CC1CN2CCC1CC2[C@@H](OC(=O)c1ccc(C(C)(C)C)cc1)c1ccnc2ccc(OC)cc12 (stereo not given in full),0
9,Oc1ccccc1C=Nc1ccccc1[Te]c1ccccc1N=Cc1ccccc1O,8.21
10,C=CC1CN2CCC1C(C(O)c1ccnc3ccc(OC)cc13)C2 (stereo not given),2.29
11,CC1=CC(=O)OC[C@]23C[C@H](O)C(C)=C[C@H]2O[C@@H]2C[C@@H](OC(=O)C=CC=CC(=O)OCC1)[C@@]3(C)[C@]21CO1,22.6
12,C/C=C1/C[C@H]2[C@@H](OC)Nc3cc(O)c(OC)cc3C(=O)N2C1,28.6
13,CCCCCCCc1cc(O)c2c3c(c(=O)oc2c1)CCC(C)C3 (stereo not given),0
14,OCCC1CN(Cc2cccc(Cl)c2)CCN1Cc1ccccc1 (stereo not given),7.69
15,COc1ccc(C[C@H]2NC[C@H](O)[C@H]2OC(C)=O)cc1,33.6
16,CC1OC(=O)C(C(C)C)NC(=O)C(C(C)C)OC(=O)C(C(C)C)NC(=O)C(C)OC(=O)C(C(C)C)NC(=O)C(C(C)C)OC(=O)C(C(C)C)NC(=O)C(C)OC(=O)C(C(C)C)NC(=O)C(C(C)C)OC(=O)C(C(C)C)NC1=O (stereo not given),27.7
17,CCCN[P+](CC(C)C)(NCCC)NCCC,10.9
18,COc1ccccc1N1CCN(Cc2cc(C)c(C)cc2O)CC1,2.94
19,CC(=O)OC1(C)CC(C)C(=O)C(C(O)CC2CC(=O)NC(=O)C2)C1 (stereo not given),22.6
20,c1ccc(-c2nn(-c3ccccc3)[n+](-c3ccccc3)n2)cc1,11.2
21,CC(C)N1CC=C(c2c[nH]c3ccccc23)CC1,0
22,C=C[C@H]1CN2CC[C@H]1C[C@H]2[C@H](OC(=O)CCCC)c1ccnc2ccccc12,4.59

row,Compound,IFI [%]
1,CC[C@H]1CN2CCc3cc(OC)c(OC)cc3[C@@H]2C[C@@H]1C[C@H]1NCCc2cc(OC)c(OC)cc21,23.8
2,Cc1nc2c(=O)n(C)c(=O)nc-2n(C)n1,25
3,C=CC(C)(CCC=C(C)C)c1ccc2c3c(c[nH]c13)CC(CO)NC(=O)C(C(C)C)N2C (stereo not given),11.3
4,Nc1ccc(C(=O)NN=Cc2cccc([N+](=O)[O-])c2)cc1,0
5,C=C[C@H]1CN2CC[C@H]1C[C@H]2[C@H](OC(=O)c1cccc([N+](=O)[O-])c1)c1ccnc2ccccc12,0.926
6,OC1(c2ccc(Cl)c(C(F)(F)F)c2)CCN(CCOC2c3ccccc3CSc3ccc(Cl)cc32)CC1 (stereo not given),2.38
7,CC=C[C@H]1O[C@@](O)([C@@H](C)C(O)C(C)[C@H]2OC(=O)C(OC)=CC(C)=C[C@@H](C)[C@H](O)C(CC)[C@@H](O)[C@H](C)CC(C)=CC=C[C@@H]2OC)C[C@@H](O[C@H]2C[C@@H](O)[C@H](OC(N)=O)[C@@H](C)O2)[C@@H]1C (stereo not given in full),17.5
8,CC(=O)N(C1=C(N(C)C)C(=O)c2ccccc2C1=O)c1ccc(Cl)cc1,0
9,C=C1[C@@H](C)[C@H]2[C@H](Cc3ccccc3)NC(=O)[C@]23C(OC(C)=O)C=C[C@@](C)(O)C(=O)[C@@H](C)CC=C[C@H]3[C@@H]1O (stereo not given in full),6.9
10,C=CC1CN2CCC1CC2C(OC(=O)C1CC1)c1ccnc2ccccc12 (stereo not given),0
11,O=C1Cc2ccccc2C(=C2CCNCC2)c2ccsc21,0
12,CCOC(=O)CN(N=O)C1=C(N2CC2)C(=O)c2ccccc2C1=O,30.8
13,O=C(NNC(=O)c1csnn1)c1ccc(C(F)(F)F)cc1,3
14,CC1(C)CN=C(NCc2ccccc2Cl)S1,0
15,COc1cc2c(cc1O)CC[n+]1cc3c(OC)c(OC)ccc3cc1-2,0
16,CN1CCc2cc3c(c4c2C1Cc1ccccc1-4)OCO3 (stereo not given),6.17
17,Cc1ccc(O)c(C(=O)c2c[nH]c(-c3nc4ccccc4[nH]3)c2)c1,0
18,CCC(C)(O)C(=O)O[C@H]1C(=O)OC2CC3C(C)=C[C@H](O)[C@@H](O)[C@]3(C)C3C24CO[C@]3(O)[C@H](O)[C@H](C)C14 (stereo not given in full),7.69
19,COc1cc2c3cc1Oc1c(OC)c(OC)cc4c1C(Cc1ccc(O)c(c1)Oc1ccc(cc1)CC3N(C)CC2)N(C)CC4 (stereo not given),7.14
20,COC1=CC(C)=C[C@@H](C)[C@@H](O)[C@H](C)CC(C)=CC=C[C@H](OC)[C@@H](C(C)C(O)[C@H](C)[C@@]2(O)C[C@@H](O)[C@H](C)[C@@H](C(C)C)O2)OC1=O (stereo not given in full),19.6
21,O[C@@]1(c2cc3ccccc3s2)CN2CCC1CC2,1.63
22,CO[C@H]1[C@H](C)[C@@H]([C@H]2CC[C@H]([C@@H]3CC[C@H]([C@@]4(C)O[C@]5(O[C@H](C[C@@H]6O[C@](O)([C@@H](C)C(=O)O)[C@@H](C)[C@H](O[C@H]7CC[C@H](OC)[C@@H](C)O7)[C@@]6(C)OC)C[C@@H](OC)[C@H]5C)[C@H](C)[C@H]4OC)O3)O2)O[C@](C)(O)[C@@H]1C,15.5

row,Compound,IFI [%]
1,COc1cc2c(O[C@@H]3O[C@H](CO)[C@@H](O)[C@H](O)[C@H]3O)c3c(c(-c4ccc5c(c4)OCO5)c2cc1OC)C(=O)OC3,12.4
2,CC(Cc1ccccc1)NCc1ccccc1O (stereo not given),3.12
3,O=C1CN=C(c2ccccc2Cl)c2cc(Cl)ccc2N1Cc1cccc([N+](=O)[O-])c1,1.92
4,CC=C[C@H]1O[C@@](O)([C@@H](C)C(O)C(C)[C@H]2OC(=O)C(OC)=CC(C)=C[C@@H](C)[C@@H](O)[C@@H](C)[C@@H](O)C(C)CC(C)=CC=C[C@@H]2OC)C[C@@H](O[C@H]2C[C@@H](O)[C@H](OC(N)=O)[C@@H](C)O2)[C@@H]1C (stereo not given in full),15.5
5,C/C(=C\c1csc(C)n1)[C@@H]1C[C@@H]2O[C@@H]2CCC[C@H](C)C(O)[C@@H](C)C(=O)C(C)(C)[C@@H](O)CC(=O)O1 (stereo not given in full),6.9
6,CC(C)[C@@]1(NC(=O)[C@@H]2C[C@@H]3c4cccc5[nH]cc(c45)C[C@H]3N(C)C2)O[C@@]2(O)[C@@H]3CCCN3C(=O)[C@H](CC3CCCCC3)N2C1=O,9.52
7,COc1ccc(C(Cc2ccccc2)NC2CN3CCC2CC3)cc1 (stereo not given),0
8,C[n+]1c2n(c3ccccc31)N=C(c1ccccc1)C[Se]2,3.7
9,CCC(C)N1CCN(Cc2cccc(OC)c2OC)CC1 (stereo not given),3.17
10,CC(=O)N(C1=C(N(C)C)C(=O)c2ccccc2C1=O)c1ccc(F)c(F)c1,23.1
11,O=C(CCl)Nc1ccc(Cl)cc1,3.54
12,CC(=O)N(C1=C(N(C)C)C(=O)c2ccccc2C1=O)c1cccc(Cl)c1,7.14
13,Cc1ccc(CN2C3CCCC2CC(NC(=O)Nc2cccc(F)c2)C3)cc1 (stereo not given),1.32
14,Cc1c2ccccc2c(C)c2ccccc12,3.76
15,CC1=CC[C@@H](/C(C)=C/c2csc(C)n2)OC(=O)C[C@H](O)C(C)(C)C(=O)[C@H](C)[C@@H](O)[C@@H](C)CCC1,5.66
16,C=C[C@H]1CN2CC[C@H]1C[C@H]2[C@H](OC(=O)CC)c1ccnc2ccccc12,1.87
17,CC1=C[C@H]2O[C@@H]3C[C@H]4OC(=O)C=CC=C[C@H]([C@@H](C)O)OCC[C@@H](C)[C@H](O)C(=O)OC[C@@]2(CC1)[C@]4(C)[C@@]31CO1,24.5
18,CCCCCc1cc(O)c2c3c(c(=O)oc2c1)CN(C)CC3,2.29
19,CCN(CC)S(=O)(=O)c1ccc(C(=O)c2c(C)c(C(=O)C(F)(F)F)c3ccccn23)cc1,3.12
